Assay results published in PubChem BioAssay (EPA / NIEHS).
Where “and” joins values, the source holds several entries; their conditions need not be identical. Equal entries are not always repeated. Records with an inconclusive call do not appear. Where a structure was tested more than once in an assay, its records may differ in their call. Calls of active or inactive are those of the source. How the source made its calls, unless noted: active means hit-call score of the fitted dose curve at least 0.9, where 1 is the maximum; inactive means score below 0.9.

How the values were obtained:
[1] = target: Nuclear respiratory factor 1 (Homo sapiens) (UniProt Q16656); test: ATG_NRF1_CIS: Attagene CIS-FACTORIAL HepG2 Assay for human Nuclear Respiratory Factor 1 (NRF1) Orphan Gene (AID 2282987); settings: HepG2 NRF1 cis-element reporter, Attagene multiplex; actives raise or lower the signal
How it was run: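 Cells (HepG2, transient MRTU transfection) are exposed to compound for 24 h, then RNA isolated and reporter mRNA amplified and fluorescently labelled. Fragments are separated by capillary electrophoresis; signal change is fitted bidirectionally relative to DMSO.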

[2] = ATG_NFI_CIS: Attagene CIS-FACTORIAL HepG2 Assay for human Nuclear Factor I (NFI) (AID 2282989); settings: HepG2 cis-regulatory reporter, NFI response element transcription; actives raise or lower the signal
How it was run: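 Reporter transcripts were measured by RT-PCR with fluorescent primer extension and capillary electrophoresis 24 h post-treatment. HepG2 cells carried transiently transfected cis-regulated reporter constructs reporting endogenous factor activity; gain or loss fitted against DMSO baseline.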

[3] = target: Myc proto-oncogene protein (Homo sapiens) (UniProt P01106); test: ATG_Myc_CIS: Attagene CIS-FACTORIAL HepG2 Assay for human Myelocytomatosis (Myc) Proto-Oncogene Transcription Factor (AID 2282990); settings: HepG2, Attagene cis-reporter transcription factor activity; actives raise or lower the signal
How it was run: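 Read-out: fluorescent reporter mRNA fragments resolved by capillary electrophoresis after RT-PCR. Human HepG2 liver cells carried transfected cis-element reporter units and were dosed for 24 h. Gain or loss of signal fitted relative to DMSO baseline.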

[4] = ATG_NF_kB_CIS: Attagene CIS-FACTORIAL HepG2 Assay for human Nuclear Factor Kappa B (NF-kB) (AID 2282991); settings: HepG2 Attagene cis-factorial NF-kB reporter mRNA; actives raise or lower the signal
How it was run: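 Measures mRNA induction of an NF-kB-responsive cis-element reporter in HepG2 cells transfected with multiple reporter units, sampled 24 h post-dosing; quantified by fluorescence after RT-PCR and capillary electrophoresis, fitted for activation or inhibition against DMSO.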

[5] = ATG_NRF2_ARE_CIS: Attagene CIS-FACTORIAL HepG2 Assay for human Nuclear Factor Erythroid 2 Related Factor 2 (NFR2) response to Antioxidant Response Elements (ARE) (AID 2282992); settings: HepG2 Attagene ARE/NRF2 reporter, transcription factor activity; actives raise or lower the signal;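 on AC50: reporter mRNA level measured by RT-PCR and capillary electrophoresis fluorescence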
How it was run: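 Transient MRTU transfection of HepG2; 24 h compound exposure; TriZol RNA, RT with oligo(dT), PCR, 6-FAM primer extension, HpaI cut, CE. Bidirectional fit vs DMSO.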

[6] = ATG_Oct_MLP_CIS: Attagene CIS-FACTORIAL HepG2 Assay for human Octamer-Binding Transcription Factor (Oct) (AID 2282993); settings: HepG2 Attagene cis-factorial Oct reporter, mRNA; actives raise or lower the signal
How it was run: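 Readout is reporter transcript level from RT-PCR with fluorescent primer extension and capillary electrophoresis, fitted in both directions against DMSO. Transfected HepG2 reporter units report endogenous factor activity after 24 h dosing.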

[7] = target: Cellular tumor antigen p53 (Homo sapiens) (UniProt P04637); test: ATG_p53_CIS: Attagene CIS-FACTORIAL HepG2 Assay for human p53 Transcription Factor (AID 2282994); settings: HepG2 p53 cis-element reporter, Attagene mRNA; actives raise or lower the signal
How it was run: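 HepG2, transient MRTU transfection (cis promoter elements, endogenous TFs); 24 h dosing; RNA isolation, RT-PCR, 6-FAM primer extension, HpaI digest, CE fluorescence; bidirectional fit vs DMSO.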

[8] = BSK_3C_TissueFactor: BioMAP Diversity Plus: 3C Assay for Tissue Factor Biomarker Activity (AID 2282997); settings: BioMAP 3C HUVEC, tissue factor biomarker readout; actives raise or lower the signal
How it was run: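 Values derive from bidirectional curve fitting against DMSO of Tissue Factor ELISA signals, taken 24 h after dosing primary human umbilical vein endothelial cells.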

[9] = BSK_3C_uPAR: BioMAP Diversity Plus: 3C Assay for Urokinase-type plasminogen activator receptor (uPAR) Biomarker Activity (AID 2282998); settings: BioMAP 3C HUVEC, uPAR biomarker ELISA; actives raise or lower the signal
How it was run: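 Cell-surface uPAR on HUVEC (3C system) read by ELISA at 24 h post-treatment, with DMSO as baseline and fitting in both directions. Parallel cultures stained with SRB to flag overt cytotoxicity.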

[10] = BSK_3C_VCAM1: BioMAP Diversity Plus: 3C Assay for Vascular cell adhesion molecule 1 (VCAM1) Biomarker Activity (AID 2282999); settings: BioMAP 3C HUVEC, VCAM1 ELISA, cytokine-stimulated; actives raise or lower the signal
How it was run: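 Human umbilical vein endothelial cells (3C system), biomarker read by ELISA 24 h after dosing; bidirectional fit against DMSO baseline. Cytotoxicity tracked by SRB total-protein staining in parallel cultures at biomarker time.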

[11] = BSK_4H_Eotaxin3: BioMAP Diversity Plus: 4H Assay for Eotaxin 3 Biomarker Activity (AID 2283000); settings: primary human endothelial cells (HUVEC); actives raise or lower the signal
How it was run: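 Endothelial primary cells (human umbilical vein) exposed to compound for 24 h. ELISA detection of Eotaxin-3.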

[12] = target: human Peroxisome Proliferator-activated Receptor alpha (PPARa), PPARA (gene 5465) (UniProt Q07869); test: ATG_PPARa_TRANS: Attagene TRANS-FACTORIAL HepG2 Assay for human Peroxisome Proliferator-activated Receptor alpha (PPARa) (AID 2283001; active means hit-call score of the fitted dose curve at least 0.9, where 1 is the maximum;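 on AC50: potency for gain of reporter signal over DMSO so agonist or activator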)
How it was run: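 HepG2 cells transiently transfected with multiplexed GAL4-UAS reporters driven by exogenous chimeric NR-Gal4 proteins; reporter mRNA measured after 24 h dosing. Read-out by RT-PCR, 6-FAM labelling, HpaI digestion and capillary electrophoresis; gain of signal versus DMSO.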

[13] = target: human Peroxisome Proliferator-activated Receptor delta (PPARd), PPARD (gene 5467) (UniProt Q03181); test: ATG_PPARd_TRANS: Attagene TRANS-FACTORIAL HepG2 Assay for human Peroxisome Proliferator-activated Receptor delta (PPARd) (AID 2283002; active means hit-call score of the fitted dose curve at least 0.9, where 1 is the maximum)
How it was run: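 Read-out: reporter mRNA induction, quantified by fluorescent RT-PCR products resolved by capillary electrophoresis. Human HepG2 liver cells carried transiently transfected Gal4-UAS reporter constructs with chimeric NR-Gal4 fusions. Cells were dosed for 24 h; DMSO served as baseline.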

[14] = read-out: Intercellular Adhesion Molecule 1 (ICAM1), ICAM1 (gene 3383); test: BSK_3C_ICAM1: BioMAP Diversity Plus: 3C Assay for Intercellular Adhesion Molecule 1 (ICAM1) Biomarker Activity (AID 2283003); settings: primary human endothelial cells (HUVEC); actives raise or lower the signal
How it was run: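 ICAM-1 levels measured by ELISA after HUVEC cultures in the 3C system had been dosed for 24 h. Gain or loss of signal relative to DMSO was fitted in both directions.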

[15] = target: human Retinoic Acid Receptor beta (RARb), RARB (gene 5915) (UniProt P10826); test: ATG_RARb_TRANS: Attagene TRANS-FACTORIAL HepG2 Assay for human Retinoic Acid Receptor beta (AID 2283004; active means hit-call score of the fitted dose curve at least 0.9, where 1 is the maximum)
How it was run: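 HepG2, transient MRTU transfection, NR–Gal4 chimera, 24 h treatment; RT-PCR plus CE fluorescence detection of reporter mRNA; gain of signal vs DMSO.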

[16] = BSK_3C_Proliferation: Cell Proliferation Assessment in the BioMAP Diversity Plus: 3C Assay (AID 2283006); settings: primary human endothelial cells (HUVEC);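 on AC50: potency may reflect either rise or fall in cell number versus DMSO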
How it was run: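 Read-out is total protein by SRB absorbance at 560 nm, taken as a proxy for relative cell number. Primary human umbilical vein endothelium cultured below confluence was dosed for 48 h, TCA-fixed and SRB-stained; curves were fitted bidirectionally versus DMSO.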

[17] = target: Peroxisome proliferator-activated receptor gamma (Homo sapiens) (UniProt P37231); test: ATG_PPARg_TRANS: Attagene TRANS-FACTORIAL HepG2 Assay for human Peroxisome Proliferator-activated Receptor-gamma (PPARg) (AID 2283007; active means hit-call score of the fitted dose curve at least 0.9, where 1 is the maximum)
How it was run: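 Gain-of-signal endpoint relative to DMSO, derived from reporter mRNA levels quantified by RT-PCR and capillary electrophoresis. Cells were HepG2 transiently expressing a chimeric NR-Gal4 construct with GAL4-UAS reporters, exposed to chemicals for 24 h.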

[18] = target: Nuclear receptor subfamily 1 group I member 2 (Homo sapiens) (UniProt O75469); test: ATG_PXR_TRANS: Attagene TRANS-FACTORIAL HepG2 Assay for human Pregnane X Receptor (PXR) (AID 2283008; active means hit-call score of the fitted dose curve at least 0.9, where 1 is the maximum)
How it was run: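 Read-out is fluorescence of labelled reporter cDNA fragments separated by capillary electrophoresis after RT-PCR and HpaI digestion. Source: HepG2 cells carrying PXR-GAL4/UAS reporter constructs, treated 24 h; activity fitted upward relative to DMSO.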

[19] = target: human Retinoic Acid Receptor gamma (RARg), RARG (gene 5916) (UniProt P13631); test: ATG_RARg_TRANS: Attagene TRANS-FACTORIAL HepG2 Assay for human Retinoic Acid Receptor gamma (RARg) (AID 2283009; active means hit-call score of the fitted dose curve at least 0.9, where 1 is the maximum)
How it was run: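 Transient transfection of HepG2 with multi-reporter constructs, then 24 h chemical treatment. Total RNA isolated, reverse-transcribed, PCR-amplified, fluorescently labelled and resolved by capillary electrophoresis; activity scored as mRNA induction versus DMSO.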

[20] = target: Retinoic acid receptor alpha (Homo sapiens) (UniProt P10276); test: ATG_RARa_TRANS: Attagene TRANS-FACTORIAL HepG2 Assay for human Retinoic Acid Receptor alpha (RARa) (AID 2283005; active means hit-call score of the fitted dose curve at least 0.9, where 1 is the maximum)
How it was run: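 HepG2 transiently transfected with multiplex GAL4-UAS reporter units including a human RARa–GAL4 chimera; 24 h compound exposure. Reporter mRNA quantified by RT-PCR, 6-FAM labeling and capillary electrophoresis; gain of signal versus DMSO.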

Measured: AC50

human Peroxisome Proliferator-activated Receptor alpha (PPARa), PPARA (gene 5465), sequence (Q07869 whole entry, looked up, the tested form may be a part): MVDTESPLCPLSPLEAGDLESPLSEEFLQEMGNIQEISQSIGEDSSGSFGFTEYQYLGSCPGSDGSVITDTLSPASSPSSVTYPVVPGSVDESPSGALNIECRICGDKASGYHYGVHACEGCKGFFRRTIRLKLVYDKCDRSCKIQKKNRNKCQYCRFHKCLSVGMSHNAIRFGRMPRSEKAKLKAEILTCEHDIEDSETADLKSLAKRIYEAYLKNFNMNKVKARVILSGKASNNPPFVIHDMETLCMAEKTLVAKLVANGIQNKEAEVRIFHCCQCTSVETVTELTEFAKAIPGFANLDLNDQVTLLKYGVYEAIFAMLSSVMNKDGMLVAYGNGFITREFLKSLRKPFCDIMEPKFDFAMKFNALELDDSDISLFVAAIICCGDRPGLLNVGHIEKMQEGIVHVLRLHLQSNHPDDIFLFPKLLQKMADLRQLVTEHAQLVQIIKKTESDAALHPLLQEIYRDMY
Retinoic acid receptor alpha (Homo sapiens), sequence (P10276 whole entry, looked up, the tested form may be a part): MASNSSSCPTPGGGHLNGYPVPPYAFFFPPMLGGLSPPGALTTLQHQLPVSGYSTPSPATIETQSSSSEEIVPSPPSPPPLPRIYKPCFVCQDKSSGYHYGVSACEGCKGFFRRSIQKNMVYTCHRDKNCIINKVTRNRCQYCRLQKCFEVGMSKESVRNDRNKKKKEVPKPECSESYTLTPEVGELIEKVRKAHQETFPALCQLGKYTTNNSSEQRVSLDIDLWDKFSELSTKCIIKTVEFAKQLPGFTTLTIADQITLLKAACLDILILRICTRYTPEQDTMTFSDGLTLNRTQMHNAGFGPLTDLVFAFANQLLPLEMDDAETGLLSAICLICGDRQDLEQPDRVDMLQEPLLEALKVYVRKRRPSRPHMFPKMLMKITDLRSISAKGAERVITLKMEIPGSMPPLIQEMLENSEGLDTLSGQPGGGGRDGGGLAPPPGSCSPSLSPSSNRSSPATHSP
Peroxisome proliferator-activated receptor gamma (Homo sapiens), sequence (P37231 whole entry, looked up, the tested form may be a part): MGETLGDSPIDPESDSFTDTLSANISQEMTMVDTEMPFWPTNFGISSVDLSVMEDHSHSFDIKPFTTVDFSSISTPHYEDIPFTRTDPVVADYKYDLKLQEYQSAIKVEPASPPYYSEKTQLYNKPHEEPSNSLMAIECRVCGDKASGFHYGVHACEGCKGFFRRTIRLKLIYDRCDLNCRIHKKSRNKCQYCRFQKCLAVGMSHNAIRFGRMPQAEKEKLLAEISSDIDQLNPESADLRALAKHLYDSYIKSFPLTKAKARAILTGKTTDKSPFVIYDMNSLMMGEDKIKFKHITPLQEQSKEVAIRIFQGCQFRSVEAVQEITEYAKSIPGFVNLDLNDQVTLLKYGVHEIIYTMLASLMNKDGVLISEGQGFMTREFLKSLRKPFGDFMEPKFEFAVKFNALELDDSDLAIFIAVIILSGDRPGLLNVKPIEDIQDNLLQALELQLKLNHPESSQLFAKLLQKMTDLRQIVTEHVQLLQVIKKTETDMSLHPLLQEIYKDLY
human Retinoic Acid Receptor beta (RARb), RARB (gene 5915), sequence (P10826 whole entry, looked up, the tested form may be a part): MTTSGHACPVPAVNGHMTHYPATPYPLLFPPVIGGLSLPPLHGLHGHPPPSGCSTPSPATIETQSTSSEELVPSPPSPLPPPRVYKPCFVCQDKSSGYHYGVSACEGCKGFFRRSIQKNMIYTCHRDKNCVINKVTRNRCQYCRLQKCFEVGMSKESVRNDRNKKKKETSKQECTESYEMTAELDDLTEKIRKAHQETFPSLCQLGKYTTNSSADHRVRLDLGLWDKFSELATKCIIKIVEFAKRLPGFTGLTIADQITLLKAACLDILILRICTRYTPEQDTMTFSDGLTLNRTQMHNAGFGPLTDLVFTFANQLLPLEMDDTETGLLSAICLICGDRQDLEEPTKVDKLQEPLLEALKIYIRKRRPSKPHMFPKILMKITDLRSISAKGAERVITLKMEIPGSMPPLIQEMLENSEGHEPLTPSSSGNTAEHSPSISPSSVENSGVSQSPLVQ
human Peroxisome Proliferator-activated Receptor delta (PPARd), PPARD (gene 5467), sequence (Q03181 whole entry, looked up, the tested form may be a part): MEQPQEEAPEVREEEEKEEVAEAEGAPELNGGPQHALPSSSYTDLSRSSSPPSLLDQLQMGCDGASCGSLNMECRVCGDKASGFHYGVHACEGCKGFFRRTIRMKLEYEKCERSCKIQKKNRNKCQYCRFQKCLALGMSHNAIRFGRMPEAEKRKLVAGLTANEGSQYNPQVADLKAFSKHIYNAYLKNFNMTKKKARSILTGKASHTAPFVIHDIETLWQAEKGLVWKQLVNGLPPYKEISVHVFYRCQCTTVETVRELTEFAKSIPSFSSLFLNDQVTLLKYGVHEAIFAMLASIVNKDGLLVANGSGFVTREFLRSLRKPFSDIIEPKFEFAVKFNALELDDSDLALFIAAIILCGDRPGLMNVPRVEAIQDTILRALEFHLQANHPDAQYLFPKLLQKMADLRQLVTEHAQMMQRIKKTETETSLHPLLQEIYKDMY
Nuclear respiratory factor 1 (Homo sapiens), sequence (Q16656 whole entry, looked up, the tested form may be a part): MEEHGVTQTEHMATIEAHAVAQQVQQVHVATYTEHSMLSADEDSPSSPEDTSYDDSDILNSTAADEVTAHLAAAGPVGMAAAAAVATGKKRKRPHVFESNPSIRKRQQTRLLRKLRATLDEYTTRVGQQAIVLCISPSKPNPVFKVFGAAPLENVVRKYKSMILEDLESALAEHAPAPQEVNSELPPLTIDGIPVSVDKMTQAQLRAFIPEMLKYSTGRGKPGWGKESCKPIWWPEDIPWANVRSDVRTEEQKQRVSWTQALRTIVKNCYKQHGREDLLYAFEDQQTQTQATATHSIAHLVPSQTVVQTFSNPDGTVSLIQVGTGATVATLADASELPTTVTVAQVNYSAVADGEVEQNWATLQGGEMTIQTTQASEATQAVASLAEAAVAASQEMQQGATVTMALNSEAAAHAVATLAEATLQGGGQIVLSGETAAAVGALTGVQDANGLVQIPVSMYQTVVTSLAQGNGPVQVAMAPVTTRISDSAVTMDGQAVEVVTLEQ
Nuclear receptor subfamily 1 group I member 2 (Homo sapiens), sequence (O75469 whole entry, looked up, the tested form may be a part): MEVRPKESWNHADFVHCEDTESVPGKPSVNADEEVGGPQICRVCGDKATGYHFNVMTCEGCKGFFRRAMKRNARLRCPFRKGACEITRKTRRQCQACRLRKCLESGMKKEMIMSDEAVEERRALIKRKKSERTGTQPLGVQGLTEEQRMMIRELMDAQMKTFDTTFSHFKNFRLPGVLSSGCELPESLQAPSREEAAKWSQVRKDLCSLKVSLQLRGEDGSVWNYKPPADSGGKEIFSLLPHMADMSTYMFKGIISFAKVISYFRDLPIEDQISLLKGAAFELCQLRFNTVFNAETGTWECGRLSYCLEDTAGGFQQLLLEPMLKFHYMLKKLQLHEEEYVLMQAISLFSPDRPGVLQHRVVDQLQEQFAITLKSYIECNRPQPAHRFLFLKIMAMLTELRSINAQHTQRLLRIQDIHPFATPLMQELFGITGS
Cellular tumor antigen p53 (Homo sapiens), sequence (P04637 whole entry, looked up): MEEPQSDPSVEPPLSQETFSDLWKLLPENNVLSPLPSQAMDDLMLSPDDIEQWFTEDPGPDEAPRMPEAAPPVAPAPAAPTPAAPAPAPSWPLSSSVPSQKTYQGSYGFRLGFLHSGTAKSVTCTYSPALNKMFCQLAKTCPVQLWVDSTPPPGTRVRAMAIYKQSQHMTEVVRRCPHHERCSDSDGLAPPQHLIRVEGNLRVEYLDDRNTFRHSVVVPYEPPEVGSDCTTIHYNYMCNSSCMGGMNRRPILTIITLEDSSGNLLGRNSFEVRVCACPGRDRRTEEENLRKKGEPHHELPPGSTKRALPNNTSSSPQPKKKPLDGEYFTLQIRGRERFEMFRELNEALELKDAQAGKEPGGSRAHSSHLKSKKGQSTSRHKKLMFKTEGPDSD
human Retinoic Acid Receptor gamma (RARg), RARG (gene 5916), sequence (P13631 whole entry, looked up): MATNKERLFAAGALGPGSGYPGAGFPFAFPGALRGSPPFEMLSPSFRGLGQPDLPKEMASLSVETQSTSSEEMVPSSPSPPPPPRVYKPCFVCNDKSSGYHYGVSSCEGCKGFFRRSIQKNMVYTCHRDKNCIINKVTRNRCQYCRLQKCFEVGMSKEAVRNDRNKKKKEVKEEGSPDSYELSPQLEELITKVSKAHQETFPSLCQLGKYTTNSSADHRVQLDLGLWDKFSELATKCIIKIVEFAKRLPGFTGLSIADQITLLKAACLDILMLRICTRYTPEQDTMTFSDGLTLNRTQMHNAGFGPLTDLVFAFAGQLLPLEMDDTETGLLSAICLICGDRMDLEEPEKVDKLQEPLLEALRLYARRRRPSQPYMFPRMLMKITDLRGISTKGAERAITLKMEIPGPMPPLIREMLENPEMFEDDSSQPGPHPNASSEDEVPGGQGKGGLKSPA
Myc proto-oncogene protein (Homo sapiens), sequence (P01106 whole entry, looked up, the tested form may be a part): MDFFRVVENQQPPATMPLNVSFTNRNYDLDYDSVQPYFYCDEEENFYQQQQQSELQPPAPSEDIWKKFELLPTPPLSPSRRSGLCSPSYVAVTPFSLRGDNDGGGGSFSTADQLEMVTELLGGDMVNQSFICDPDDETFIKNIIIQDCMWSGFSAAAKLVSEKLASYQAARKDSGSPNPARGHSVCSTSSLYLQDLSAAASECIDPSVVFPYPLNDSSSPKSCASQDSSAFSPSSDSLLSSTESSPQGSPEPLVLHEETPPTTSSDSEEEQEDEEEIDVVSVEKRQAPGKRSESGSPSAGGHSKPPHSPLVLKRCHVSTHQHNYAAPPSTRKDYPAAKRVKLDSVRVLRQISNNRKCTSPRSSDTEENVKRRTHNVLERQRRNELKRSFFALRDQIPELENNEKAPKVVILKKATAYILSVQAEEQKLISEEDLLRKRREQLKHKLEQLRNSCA

Cc1cc(O)ccc1Cl
not listed: [20]
inactive: all other assays above

CCC(=O)O[C@H]1CC[C@H]2[C@@H]3CCC4=CC(=O)CC[C@]4(C)[C@H]3CC[C@]12C
inactive: [1] | [2] | [3] | [4] | [6] | [7] | [13] | [15] | [20] | [17] | [18] | [19]
active: [1] 122 µM | [3] 165 µM and 163 µM | [5] 158 µM [middle of 4 runs] | [6] 186 µM and 73.4 µM and 100 µM | [7] 100 µM | [9] 24.9 µM | [10] 35.6 µM | [11] 36 µM | [16] 23 µM | [18] 27.8 µM

ClC(Cl)=C(c1ccc(Cl)cc1)c1ccc(Cl)cc1
active: [1] 61.1 µM and 100 µM | [2] 100 µM and 114 µM and 152 µM | [3] 169 µM and 129 µM | [5] 50.7 µM [middle of 4 runs] | [6] 145 µM and 152 µM and 154 µM | [10] 31.3 µM | [11] 31.2 µM | [12] 26.2 µM | [18] 6.11 µM [middle of 4 runs]
inactive: [1] | [3] | [4] | [6] | [7] | [12] | [13] | [17]

C=CC(N)=O
active: [5] 66.5 µM | [6] 172 µM
not listed: [12] | [13] | [14] | [17]
inactive: all other assays above

NS(=O)(=O)C(F)(F)C(F)(F)C(F)(F)C(F)(F)C(F)(F)C(F)(F)C(F)(F)C(F)(F)F
active: [2] 44.3 µM and 37.1 µM and 50 µM | [3] 27.6 µM | [4] 60.1 µM and 253 µM | [5] 28.9 µM and 268 µM and 15.4 µM | [6] 50 µM | [7] 112 µM | [10] 35.2 µM and 55 µM and 55.3 µM | [11] 30.6 µM and 46.8 µM and 54 µM | [12] 88.4 µM | [16] 30.3 µM and 38.9 µM | [17] 100 µM and 59 µM and 41.8 µM
inactive: [1] | [3] | [4] | [6] | [7] | [12] | [13] | [15] | [20] | [18] | [19]
